PubChem BioAssay AID1159580 (chemical genetic matrix, 2015)
Hit rate of the full screen: of about 5,500 compounds, about 2,000 (36%) were called active. Not shown: some 18% with an inconclusive outcome. Cut-off read from the data, not from the text of the source: active = normalized growth mostly below about 0.91 (no sharp cut-off); inconclusive = no clear call, values can overlap the other calls; inactive = mostly above about 0.92. The list shows a part of the results.

Assay: chemical genetic growth profiling, strain panel (AID 1159580);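 note: tested at 20 µM; growth read once vehicle control cultures reached saturation at 30 °C; 1 = growth at the plate median or of vehicle wells; lower values mean less growth of the strain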
Settings: growth OD

Measured: normalized growth

CCN(CC)CCNc1ccc(CO)c2sc3ccccc3c(=O)c12
inactive: S. cerevisiae deletion strains, locus YJR075W, strain HOC1, hits give low values 0.979 | S. cerevisiae deletion strains, locus YKL009W, strain mrt4, hits give low values 0.993 | S. cerevisiae deletion strains, locus YKL068W, hits give low values 1 | S. cerevisiae deletion strains, locus YKL085W, strain MDH1 (second series), hits give low values 0.996 | S. cerevisiae deletion strains, locus YKL085W, strain MDH1, hits give low values 0.996 | S. cerevisiae deletion strains, locus YKL160W, strain elf1, hits give low values 1.01 | S. cerevisiae deletion strains, locus YKL190W, strain CNB1, hits give low values 1 | S. cerevisiae deletion strains, locus YKR001C, strain vps1, hits give low values 1 | S. cerevisiae deletion strains, locus YKR026C, strain gcn3, hits give low values 1.02 | S. cerevisiae deletion strains, locus YKR091W, strain srl3, hits give low values 1.01 | S. cerevisiae deletion strains, locus YLL001W, strain dnm1, hits give low values 1.01 | S. cerevisiae deletion strains, locus YLL026W, hits give low values 1.01 | S. cerevisiae deletion strains, locus YLL041C, strain sdh2, hits give low values 0.991 | S. cerevisiae deletion strains, locus YLR027C, strain aat2, hits give low values 1.01 | S. cerevisiae deletion strains, locus YLR039C, strain RIC1, hits give low values 1.01 | S. cerevisiae deletion strains, locus YLR058C, strain SHM2, hits give low values 0.998 | S. cerevisiae deletion strains, locus YLR102C, strain apc9, hits give low values 1.02 | S. cerevisiae deletion strains, locus YLR113W, strain HOG1, hits give low values 1.05 | S. cerevisiae deletion strains, locus YLR221C, strain rsa3, hits give low values 1.01 | S. cerevisiae deletion strains, locus YLR258W, strain gsy2, hits give low values 1.01 | S. cerevisiae deletion strains, locus YLR262C, strain YPT6 (second series), hits give low values 1 | S. cerevisiae deletion strains, locus YLR262C, strain YPT6, hits give low values 1.01 | S. cerevisiae deletion strains, locus YLR268W, strain sec22, hits give low values 0.947 | S. cerevisiae deletion strains, locus YLR320W, strain mms22, hits give low values 1.01 | S. cerevisiae deletion strains, locus YLR330W, strain CHS5, hits give low values 1.01 | S. cerevisiae deletion strains, locus YLR342W, strain FKS1 (second series), hits give low values 0.938 | S. cerevisiae deletion strains, locus YLR342W, strain FKS1, hits give low values 1 | S. cerevisiae deletion strains, locus YLR357W, strain rsc2, hits give low values 1.04 | S. cerevisiae deletion strains, locus YLR370C, strain arc18, hits give low values 1.01 | S. cerevisiae deletion strains, locus YLR371W, strain rom2, hits give low values 1.01 | S. cerevisiae deletion strains, locus YLR384C, strain iki3, hits give low values 1.01 | S. cerevisiae deletion strains, locus YLR418C, strain cdc73, hits give low values 0.919 | S. cerevisiae deletion strains, locus YML016C, strain PPZ1, hits give low values 0.996 | S. cerevisiae deletion strains, locus YML032C, strain rad52, hits give low values 0.948 | S. cerevisiae deletion strains, locus YML120C, strain ndi1, hits give low values 1.02 | S. cerevisiae deletion strains, locus YML124C, strain tub3, hits give low values 1.01 | S. cerevisiae deletion strains, locus YMR058W, strain fet3, hits give low values 0.998 | S. cerevisiae deletion strains, locus YMR078C, strain ctf18, hits give low values 1.01 | S. cerevisiae deletion strains, locus YMR125W, strain sto1, hits give low values 1 | S. cerevisiae deletion strains, locus YMR129W, hits give low values 1 | S. cerevisiae deletion strains, locus YMR205C, strain PFK2, hits give low values 0.997 | S. cerevisiae deletion strains, locus YMR223W, strain ubp8, hits give low values 0.994 | S. cerevisiae deletion strains, locus YMR231W, strain pep5, hits give low values 1.01 | S. cerevisiae deletion strains, locus YMR263W, strain SAP30, hits give low values 0.985 | S. cerevisiae deletion strains, locus YMR307W, strain GAS1, hits give low values 1.01 | S. cerevisiae deletion strains, locus YNL067W, strain RPL9B, hits give low values 0.973 | S. cerevisiae deletion strains, locus YNL071W, strain lat1, hits give low values 1.01 | S. cerevisiae deletion strains, locus YNL128W, strain TEP1, hits give low values 0.992 | S. cerevisiae deletion strains, locus YNL153C, strain GIM3, hits give low values 0.962 | S. cerevisiae deletion strains, locus YNL183C, strain NPR1, hits give low values 0.952 | S. cerevisiae deletion strains, locus YNL209W, strain ssb2, hits give low values 1.02 | S. cerevisiae deletion strains, locus YNL233W, strain BNI4, hits give low values 0.955 | S. cerevisiae deletion strains, locus YNL248C, strain rpa49, hits give low values 1 | S. cerevisiae deletion strains, locus YNL250W, strain rad50, hits give low values 1 | S. cerevisiae deletion strains, locus YNL271C, strain bni1, hits give low values 1.01 | S. cerevisiae deletion strains, locus YNL298W, strain CLA4, hits give low values 1.01 | S. cerevisiae deletion strains, locus YNL307C, strain MCK1, hits give low values 0.962 | S. cerevisiae deletion strains, locus YNL322C, strain KRE1 (second series), hits give low values 1.01 | S. cerevisiae deletion strains, locus YNL322C, strain KRE1, hits give low values 1.01 | S. cerevisiae deletion strains, locus YNR049C, strain mso1, hits give low values 1.01 | S. cerevisiae deletion strains, locus YNR052C, strain pop2, hits give low values 1.01 | S. cerevisiae deletion strains, locus YOL006C, strain TOP1, hits give low values 0.883 | S. cerevisiae deletion strains, locus YOL012C, strain htz1 0.879 | S. cerevisiae deletion strains, locus YOL147C, strain pex11, hits give low values 1.02 | S. cerevisiae deletion strains, locus YOR001W, strain rrp6, hits give low values 1 | S. cerevisiae deletion strains, locus YOR061W, strain CKA2, hits give low values 1 | S. cerevisiae deletion strains, locus YOR069W, strain VPS5, hits give low values 0.993 | S. cerevisiae deletion strains, locus YOR070C, strain gyp1, hits give low values 1 | S. cerevisiae deletion strains, locus YOR080W, strain dia2, hits give low values 1.01 | S. cerevisiae deletion strains, locus YOR083W, strain WHI5, hits give low values 1 | S. cerevisiae deletion strains, locus YOR106W, strain vam3, hits give low values 1.02 | S. cerevisiae deletion strains, locus YOR136W, strain idh2, hits give low values 1.01 | S. cerevisiae deletion strains, locus YOR144C, strain elg1, hits give low values 1 | S. cerevisiae deletion strains, locus YOR184W, strain ser1, hits give low values 0.995 | S. cerevisiae deletion strains, locus YOR231W, strain MKK1, hits give low values 1.04 | S. cerevisiae deletion strains, locus YOR265W, strain rbl2, hits give low values 1 | S. cerevisiae deletion strains, locus YOR270C, strain vph1, hits give low values 0.976 | S. cerevisiae deletion strains, locus YOR290C, strain snf2, hits give low values 1.01 | S. cerevisiae deletion strains, locus YOR316C, strain cot1, hits give low values 1.01 | S. cerevisiae deletion strains, locus YPL051W, strain arl3, hits give low values 0.997 | S. cerevisiae deletion strains, locus YPL055C, strain LGE1, hits give low values 0.954 | S. cerevisiae deletion strains, locus YPL078C, strain atp4, hits give low values 1.01 | S. cerevisiae deletion strains, locus YPL106C, strain sse1, hits give low values 1.02 | S. cerevisiae deletion strains, locus YPL240C, strain hsp82, hits give low values 1.01 | S. cerevisiae deletion strains, locus YPL241C, strain CIN2, hits give low values 1.02 | S. cerevisiae deletion strains, locus YPL256C, strain CLN2, hits give low values 1.01 | S. cerevisiae deletion strains, locus YPR119W, strain clb2, hits give low values 1.02 | S. cerevisiae deletion strains, locus YPR141C, strain kar3, hits give low values 1.02 | S. cerevisiae deletion strains, locus YPR163C, strain tif3, hits give low values 0.996 | S. cerevisiae deletion strains, locus YPR167C, strain met16, hits give low values 1.01 | S. cerevisiae deletion strains, strain wtn01, hits give low values 0.988 | S. cerevisiae strains, strain wild type, hits give low values 1.01
